# Measurements: ChEMBL document CHEMBL3988442, “University of Dundee, Small-Polar-MMV Screening Library” (2021)
# Target: T1, Methionyl-tRNA synthetase, putative (Leishmania donovani (strain BPK282A1)) (UniProt E9BF75)
# T1 sequence (whole entry): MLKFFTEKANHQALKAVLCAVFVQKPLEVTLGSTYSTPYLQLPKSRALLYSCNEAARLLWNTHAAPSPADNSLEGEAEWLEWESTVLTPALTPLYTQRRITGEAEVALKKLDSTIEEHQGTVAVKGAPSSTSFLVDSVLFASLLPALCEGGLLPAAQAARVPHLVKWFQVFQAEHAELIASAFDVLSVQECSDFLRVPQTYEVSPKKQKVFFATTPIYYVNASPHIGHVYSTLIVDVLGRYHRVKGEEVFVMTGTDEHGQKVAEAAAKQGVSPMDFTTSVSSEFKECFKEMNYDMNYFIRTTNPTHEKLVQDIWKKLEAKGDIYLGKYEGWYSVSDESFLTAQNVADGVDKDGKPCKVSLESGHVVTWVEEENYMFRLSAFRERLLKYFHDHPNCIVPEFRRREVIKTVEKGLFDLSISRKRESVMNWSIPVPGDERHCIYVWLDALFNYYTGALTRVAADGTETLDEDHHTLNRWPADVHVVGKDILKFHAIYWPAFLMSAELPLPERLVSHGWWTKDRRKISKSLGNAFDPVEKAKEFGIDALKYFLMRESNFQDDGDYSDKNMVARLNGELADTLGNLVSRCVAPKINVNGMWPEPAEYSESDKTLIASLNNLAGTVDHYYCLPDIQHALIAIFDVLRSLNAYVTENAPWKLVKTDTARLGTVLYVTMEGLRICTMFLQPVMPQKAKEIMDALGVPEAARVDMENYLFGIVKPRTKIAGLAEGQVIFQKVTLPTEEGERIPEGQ
# Assay: Leishmania donovani Methionine tRNA synthetase (LdMetRS):v7. Dose response assay
# Assay type: functional
# Design: conc 80 nM, time 150 minutes
compound,measurement,setting,value
NS(=O)(=O)c1cccnc1Nc1cc(C(=O)N2CCC2)cc(C(F)(F)F)c1,PXC50,MAX_EFFECT 2.375296912,< 4
same,PXC50,MAX_EFFECT 5.755395683,< 4
same,PXC50,MAX_EFFECT -0.429184549,< 4
NS(=O)(=O)c1ccc(Nc2ncccc2S(N)(=O)=O)cc1,PXC50,MAX_EFFECT 6.072106262,< 4
same,PXC50,MAX_EFFECT 13.21585903,< 4
same,PXC50,MAX_EFFECT 15.90909091,< 4
CC(C)c1ccc(CS(=O)(=O)Cc2nc(N)nc(N(C)C)n2)cc1,PXC50,MAX_EFFECT 8.163265306,< 4
same,PXC50,MAX_EFFECT 10.86956522,< 4
same,PXC50,MAX_EFFECT 13.83537653,< 4
CCc1[nH]c2c(CNc3nc(C)cc(NC)n3)cc(C)cc2c1C,PXC50,"BOTTOM 0.67274626, HILLSLOPE 1.539733885, MAX_EFFECT 72.46376812, TOP 100.0",4.25
same,PXC50,"BOTTOM -0.906983609, HILLSLOPE 1.456210781, MAX_EFFECT 70.06802721, TOP 103.3868667",4.22
same,PXC50,MAX_EFFECT 28.19614711,< 4
CNC(=O)CNc1nc(Nc2ccc(F)c(F)c2)nc2c1cnn2C,PXC50,"BOTTOM -2.014141631, HILLSLOPE 0.719425381, MAX_EFFECT 67.11798839, TOP 100.0",4.45
same,PXC50,"BOTTOM -2.647341189, HILLSLOPE 0.864486673, MAX_EFFECT 64.80686695, TOP 100.0",4.36
same,PXC50,"BOTTOM -5.796593818, HILLSLOPE 0.871793388, MAX_EFFECT 66.50831354, TOP 100.0",4.35
COC1CCCCC1Nc1nc(Nc2ccc(F)c(F)c2)nc2c1cnn2C (stereo not given),PXC50,"BOTTOM 6.09090205, HILLSLOPE 1.180798676, MAX_EFFECT 57.89473684, TOP 61.13511107",4.92
same,PXC50,MAX_EFFECT 49.43396226,< 4
same,PXC50,MAX_EFFECT 49.87277354,< 4
Cn1ncc2c(NC(CO)CO)nc(Nc3ccc(F)c(F)c3)nc21,PXC50,"BOTTOM 0.0, HILLSLOPE 0.771628136, MAX_EFFECT 78.30188679, TOP 92.57465731",4.94
same,PXC50,"BOTTOM 5.639474755, HILLSLOPE 1.325747432, MAX_EFFECT 80.3652968, TOP 81.67018871",4.98
same,PXC50,"BOTTOM 7.610636653, HILLSLOPE 1.121965033, MAX_EFFECT 79.69639469, TOP 86.15604804",4.98
Cn1cccc1C1CCCCCN1C(=O)c1ccc(NC2CC2)nc1 (stereo not given),PXC50,"BOTTOM 0.111908338, HILLSLOPE 1.39754326, MAX_EFFECT 51.12651646, TOP 100.0",4.03
same,PXC50,"BOTTOM 4.752718183, HILLSLOPE 1.435645002, MAX_EFFECT 69.44444444, TOP 100.0",4.25
same,PXC50,"BOTTOM 4.940186034, HILLSLOPE 1.180279811, MAX_EFFECT 63.75838926, TOP 100.0",4.18
same,PXC50,MAX_EFFECT 37.16108453,< 4
same,PXC50,MAX_EFFECT 39.73128599,< 4
C[C@H](CO)Nc1nc(Nc2ccc(F)c(F)c2)nc2c1cnn2C,PXC50,"BOTTOM 0.704945414, HILLSLOPE 0.848291247, MAX_EFFECT 90.56603774, TOP 99.28027428",5.18
same,PXC50,"BOTTOM -2.01884568, HILLSLOPE 0.856610715, MAX_EFFECT 86.93586698, TOP 98.70470885",5.08
same,PXC50,"BOTTOM -5.653457492, HILLSLOPE 0.743768618, MAX_EFFECT 93.13304721, TOP 109.1674954",5.06
Cc1nc(C)n(CC2CCCN2Cc2nc(C)c3ccccc3n2)n1 (stereo not given),PXC50,"BOTTOM 0.925302431, HILLSLOPE 1.017320837, MAX_EFFECT 67.36111111, TOP 99.90284223",4.31
same,PXC50,"BOTTOM 1.588399375, HILLSLOPE 1.270951942, MAX_EFFECT 69.49740035, TOP 100.0",4.3
same,PXC50,"BOTTOM 6.646518839, HILLSLOPE 0.950758055, MAX_EFFECT 62.41610738, TOP 100.0",4.2
c1ccc(CN2CCC(CCNc3ncnc4c3CCNCC4)C2)cc1 (stereo not given),PXC50,"BOTTOM 0.940952942, HILLSLOPE 0.875315482, MAX_EFFECT 60.13864818, TOP 100.0",4.15
same,PXC50,"BOTTOM 1.061688445, HILLSLOPE 1.57945515, MAX_EFFECT 59.73154362, TOP 100.0",4.12
same,PXC50,"BOTTOM -6.676814726, HILLSLOPE 1.817914846, MAX_EFFECT 63.88888889, TOP 100.0",4.17
OCCNc1nc(Nc2cccc(Cl)c2)nc2ccsc12,PXC50,"BOTTOM 1.378134297, HILLSLOPE 1.322835543, MAX_EFFECT 77.47933884, TOP 79.16655544",5.15
same,PXC50,"BOTTOM 6.064283009, HILLSLOPE 1.027674538, MAX_EFFECT 79.88394584, TOP 88.71842546",4.91
same,PXC50,"BOTTOM -3.793761971, HILLSLOPE 0.936804969, MAX_EFFECT 83.25991189, TOP 91.73851926",5.08
C[C@@H](CO)Nc1ccnc(Nc2cccc(C(F)(F)F)c2)n1,PXC50,"BOTTOM 1.593845471, HILLSLOPE 0.816282678, MAX_EFFECT 64.11214953, TOP 100.0",4.29
same,PXC50,"BOTTOM 3.003400849, HILLSLOPE 0.886139555, MAX_EFFECT 64.25619835, TOP 100.0",4.3
same,PXC50,"BOTTOM -0.445089983, HILLSLOPE 0.824021196, MAX_EFFECT 60.35242291, TOP 100.0",4.26
COc1ccc(-c2nc3c([nH]2)CCNC3C(=O)O)c2ccc(C)nc12 (stereo not given),PXC50,"BOTTOM 1.718114205, HILLSLOPE 1.017534888, MAX_EFFECT 58.69565217, TOP 100.0",4.17
same,PXC50,"BOTTOM 3.702697872, HILLSLOPE 1.816429842, MAX_EFFECT 76.89768977, TOP 100.0",4.25
same,PXC50,"BOTTOM -10.20592251, HILLSLOPE 0.737543358, MAX_EFFECT 64.87455197, TOP 100.0",4.33
Cn1ncc2c(NCCCn3cnnc3)nc(Nc3ccc(F)c(F)c3)nc21,PXC50,"BOTTOM 1.83375179, HILLSLOPE 0.958532355, MAX_EFFECT 86.4608076, TOP 100.0",4.67
same,PXC50,"BOTTOM -0.68283143, HILLSLOPE 0.850398367, MAX_EFFECT 82.59187621, TOP 94.39900943",4.98
same,PXC50,"BOTTOM -3.068523854, HILLSLOPE 0.793433763, MAX_EFFECT 81.54506438, TOP 111.1617786",4.55
NCC1Cc2cc(-c3nccc(N4CCC(O)CC4)n3)cc(Cl)c2O1 (stereo not given),PXC50,"BOTTOM 2.296775574, HILLSLOPE 1.512300698, MAX_EFFECT 82.17821782, TOP 96.63760695",4.5
same,PXC50,"BOTTOM 6.226174125, HILLSLOPE 1.41403245, MAX_EFFECT 85.50724638, TOP 100.0",4.49
same,PXC50,"BOTTOM -3.72600926, HILLSLOPE 1.42983, MAX_EFFECT 83.15412186, TOP 100.0",4.35
